From PubChem BioAssay (Tox21) come the findings set out here.

Results filed as inconclusive are left out. Values without a mark were called inactive. Activity calls are given as the source filed them. Calls follow the shape of the dose curve; as a rule, active = well fitted curve in the direction sought with a large enough effect in the repeat runs; inconclusive = weak or mixed curves; inactive = no such curve, though single readings can be large; an effect the other way counts as inactive or inconclusive.

For experiment [1], the target named is Cytochrome P450 2C19 (Homo sapiens) (UniProt P33261). As to the kind of experiment: Cytochrome P450 Family 2 Subfamily C Member 19 (CYP2C19) small molecule antagonists: luciferase reporter qHTS assay (AID 1671197). Also: nearly all actives have a fitted effect of over 65% in size. As to activity change, negative = inhibition: series mostly up to about 120 µM. In outline: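 Relative luminescence units recorded 20 min after the detection reagent stopped a 1 h, 37C CYP2C19 reaction on proluciferin substrate, which was started by NADPH regeneration following 10 min room-temperature compound preincubation; ketoconazole positive control.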
Chain of Cytochrome P450 2C19 (Homo sapiens) (P33261 whole entry, looked up): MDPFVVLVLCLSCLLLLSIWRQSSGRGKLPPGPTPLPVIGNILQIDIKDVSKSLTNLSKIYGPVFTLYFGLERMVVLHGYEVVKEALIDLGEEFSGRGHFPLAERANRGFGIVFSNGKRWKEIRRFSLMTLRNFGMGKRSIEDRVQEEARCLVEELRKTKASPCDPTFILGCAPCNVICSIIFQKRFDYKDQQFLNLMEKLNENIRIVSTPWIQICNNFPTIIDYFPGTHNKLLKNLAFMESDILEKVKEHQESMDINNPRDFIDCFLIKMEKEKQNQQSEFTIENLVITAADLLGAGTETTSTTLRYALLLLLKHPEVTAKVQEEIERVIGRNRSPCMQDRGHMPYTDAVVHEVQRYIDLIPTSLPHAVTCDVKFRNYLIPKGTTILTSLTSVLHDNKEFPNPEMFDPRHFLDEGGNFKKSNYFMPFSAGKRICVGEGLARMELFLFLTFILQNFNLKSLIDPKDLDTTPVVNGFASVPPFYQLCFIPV
Background: In a reporter assay the amount or activity of a reporter protein is the signal.

The target of experiment [2] is Cytochrome P450 2C9 (Homo sapiens) (UniProt P11712). As to the kind of experiment: Cytochrome P450 Family 2 Subfamily C Member 9 (CYP2C9) small molecule antagonists: luciferase reporter qHTS assay (AID 1671198). Also: nearly all actives have a fitted effect of over 50% in size. As to activity change, negative = inhibition: series mostly up to about 120 µM. In outline:
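Enzyme-substrate mix preincubated with compound 10 min at room temperature; reaction started with NADPH regeneration solution, 1 h 37C. Luminescent luciferin product read after 20 min detection reagent.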

Experiment [3] deals with Cytochrome P450 1A2 (Homo sapiens) (UniProt P05177). Description: Cytochrome P450 Family 1 Subfamily A Member 2 (CYP1A2) small molecule antagonists: luciferase reporter qHTS assay (AID 1671199). Also: nearly all actives have a fitted effect of over 50% in size. As to activity change, negative = inhibition: series mostly up to about 120 µM. In outline:
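Room-temperature CYP1A2 reaction with proluciferin substrate: compounds added from DMSO, 10 min preincubation, NADPH regeneration for 1 h. Luciferin detection reagent then added; luminescence recorded as RLU.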

Experiment [4] addresses Voltage-gated inwardly rectifying potassium channel KCNH2 (Homo sapiens) (UniProt Q12809). Description: Human Ether-a-go-go-Related Gene (hERG) channel small molecule antagonists: fluorescence cell-based qHTS assay (AID 1671200). Also: nearly all actives have a fitted effect of over 50% in size.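 As to activity change, negative = inhibition: hERG-expressing U2OS cells given a thallium stimulus after FluxOR II dye loading; series mostly up to about 77 µM.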 In short, it runs like this: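 Kinetic two-minute fluorescence traces, sampled at 1 s, were collected following thallium stimulus of U2OS cells (1000 per well) that had been cultured overnight at 37 C and loaded with FluxOR II.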
In general terms: Block of hERG is tested as a sign of cardiac risk.

The target in experiment [5] is Cytochrome P450 3A4 (Homo sapiens) (UniProt P08684). As to the kind of experiment: Cytochrome P450 Family 3 Subfamily A Member 4 (CYP3A4) small molecule antagonists: luciferase reporter qHTS assay (AID 1671201). Also: nearly all actives have a fitted effect of over 50% in size. As to activity change, negative = inhibition: series mostly up to about 120 µM. In short, it runs like this:
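Proluciferin-to-luciferin conversion by CYP3A4, NADPH-regenerated, 1 h RT; luminescence read as RLU. Ketoconazole as control.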
% is scaled to controls: 0 for no effect and ±100 for the full control effect; potency is read from the fitted curve at half-maximal effect.

Chain of Cytochrome P450 3A4 (Homo sapiens) (P08684 whole entry, looked up): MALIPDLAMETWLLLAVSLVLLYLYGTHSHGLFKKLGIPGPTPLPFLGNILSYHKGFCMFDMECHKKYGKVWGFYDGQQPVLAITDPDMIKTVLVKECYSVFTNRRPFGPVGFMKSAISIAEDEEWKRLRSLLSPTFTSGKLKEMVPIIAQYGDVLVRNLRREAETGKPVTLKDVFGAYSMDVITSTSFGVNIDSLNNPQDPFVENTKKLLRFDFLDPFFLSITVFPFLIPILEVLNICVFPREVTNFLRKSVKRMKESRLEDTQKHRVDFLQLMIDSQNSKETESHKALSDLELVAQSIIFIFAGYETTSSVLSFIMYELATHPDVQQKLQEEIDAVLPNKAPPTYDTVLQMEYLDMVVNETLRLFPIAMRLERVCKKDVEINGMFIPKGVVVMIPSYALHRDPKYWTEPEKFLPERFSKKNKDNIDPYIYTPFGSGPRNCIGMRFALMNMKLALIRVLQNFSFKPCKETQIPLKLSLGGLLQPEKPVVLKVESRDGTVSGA
Chain of Voltage-gated inwardly rectifying potassium channel KCNH2 (Homo sapiens) (Q12809 whole entry, looked up): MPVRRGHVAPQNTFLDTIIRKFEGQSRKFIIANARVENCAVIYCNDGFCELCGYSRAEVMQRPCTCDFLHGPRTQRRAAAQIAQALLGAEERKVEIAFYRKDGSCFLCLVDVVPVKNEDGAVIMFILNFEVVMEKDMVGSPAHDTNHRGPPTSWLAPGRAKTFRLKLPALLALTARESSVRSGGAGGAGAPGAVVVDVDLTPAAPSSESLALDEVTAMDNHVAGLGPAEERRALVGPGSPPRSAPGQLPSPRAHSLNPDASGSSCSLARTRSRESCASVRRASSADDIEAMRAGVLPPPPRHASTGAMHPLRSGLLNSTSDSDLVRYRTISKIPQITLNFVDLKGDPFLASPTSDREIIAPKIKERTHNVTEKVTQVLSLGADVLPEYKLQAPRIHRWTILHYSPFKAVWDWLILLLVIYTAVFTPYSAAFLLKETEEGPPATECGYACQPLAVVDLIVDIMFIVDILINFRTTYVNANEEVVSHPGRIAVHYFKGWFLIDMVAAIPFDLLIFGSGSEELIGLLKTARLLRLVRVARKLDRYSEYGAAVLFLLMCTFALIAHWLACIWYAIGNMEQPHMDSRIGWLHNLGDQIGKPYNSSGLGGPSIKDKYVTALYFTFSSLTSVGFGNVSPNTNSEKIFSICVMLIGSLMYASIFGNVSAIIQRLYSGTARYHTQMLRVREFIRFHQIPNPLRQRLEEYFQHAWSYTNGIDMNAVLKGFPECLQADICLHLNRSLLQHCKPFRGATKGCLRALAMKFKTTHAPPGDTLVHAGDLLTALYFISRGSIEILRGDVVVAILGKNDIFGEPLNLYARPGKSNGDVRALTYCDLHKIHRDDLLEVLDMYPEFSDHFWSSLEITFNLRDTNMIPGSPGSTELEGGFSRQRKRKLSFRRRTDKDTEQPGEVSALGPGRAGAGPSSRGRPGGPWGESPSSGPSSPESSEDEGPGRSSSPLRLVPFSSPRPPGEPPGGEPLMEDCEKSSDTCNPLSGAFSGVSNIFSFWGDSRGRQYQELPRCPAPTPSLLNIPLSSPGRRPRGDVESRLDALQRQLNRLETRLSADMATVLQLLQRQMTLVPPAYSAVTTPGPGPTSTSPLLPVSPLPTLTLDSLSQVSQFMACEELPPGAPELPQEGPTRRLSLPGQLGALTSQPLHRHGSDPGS
Chain of Cytochrome P450 1A2 (Homo sapiens) (P05177 whole entry, looked up): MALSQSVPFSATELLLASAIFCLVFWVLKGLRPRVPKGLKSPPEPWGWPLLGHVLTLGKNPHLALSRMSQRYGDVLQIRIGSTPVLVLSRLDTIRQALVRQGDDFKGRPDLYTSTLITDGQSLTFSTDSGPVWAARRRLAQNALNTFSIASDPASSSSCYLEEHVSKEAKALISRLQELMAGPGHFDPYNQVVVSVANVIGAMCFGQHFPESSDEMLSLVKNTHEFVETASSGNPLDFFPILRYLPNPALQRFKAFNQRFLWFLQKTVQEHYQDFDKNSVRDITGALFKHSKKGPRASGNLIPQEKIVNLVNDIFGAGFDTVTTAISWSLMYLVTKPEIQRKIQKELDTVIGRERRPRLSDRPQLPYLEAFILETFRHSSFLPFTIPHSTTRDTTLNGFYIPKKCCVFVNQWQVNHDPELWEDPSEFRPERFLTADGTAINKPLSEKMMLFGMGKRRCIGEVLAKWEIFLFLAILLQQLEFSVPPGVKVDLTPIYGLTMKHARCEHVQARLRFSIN
Chain of Cytochrome P450 2C9 (Homo sapiens) (P11712 whole entry, looked up): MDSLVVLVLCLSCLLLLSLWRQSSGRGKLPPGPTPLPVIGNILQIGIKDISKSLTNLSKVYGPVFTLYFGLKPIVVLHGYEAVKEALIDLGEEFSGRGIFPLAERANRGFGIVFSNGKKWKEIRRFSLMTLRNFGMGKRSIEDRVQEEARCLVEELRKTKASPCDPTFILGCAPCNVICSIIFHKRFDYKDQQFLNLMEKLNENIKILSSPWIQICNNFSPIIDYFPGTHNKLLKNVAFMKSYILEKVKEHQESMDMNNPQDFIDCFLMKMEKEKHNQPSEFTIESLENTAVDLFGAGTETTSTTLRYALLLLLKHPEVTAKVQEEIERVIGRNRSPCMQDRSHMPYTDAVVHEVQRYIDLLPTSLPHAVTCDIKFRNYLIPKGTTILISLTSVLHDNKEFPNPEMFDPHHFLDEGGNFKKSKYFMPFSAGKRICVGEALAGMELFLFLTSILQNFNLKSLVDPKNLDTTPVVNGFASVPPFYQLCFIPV

Turning to `Cc1cc(O)ccc1N`, the Potency in experiment [1] is 17.9 µM (active); in experiment [2], 20.1 µM (active); in experiment [3] it was 17.9 µM (active); in experiment [5] it was 11.3 µM (active). The Potency result in experiment [4] is “inactive”.

Take `CC[C@H](C)[C@@H](C(=O)O)n1sc2ccccc2c1=O`: the Potency result in experiment [1], in experiment [2], in experiment [4] and in experiment [5] was “inactive” each time. In experiment [3], the Potency is 25.2 µM (active).

On to `C=C(C)C(=O)OC(C)C`, for which the Potency entry in experiment [1], in experiment [2], in experiment [3], in experiment [4] and in experiment [5] was “inactive” each time.

Regarding `CC[C@H](C)[C@H](N)C(=O)O`, the Potency entry in experiment [1], in experiment [2], in experiment [3], in experiment [4] and in experiment [5] was “inactive” throughout.

For `COC(=O)C(C)=O`, the Potency in experiment [1] was 71.3 µM (active); in experiment [3], 31.9 µM (active). The Potency entry in experiment [2], in experiment [4] and in experiment [5] was “inactive” each time.

In the case of `SC1CCCC1`, the Potency entry in experiment [1], in experiment [2], in experiment [3], in experiment [4] and in experiment [5] was “inactive” throughout.

For the compound `Oc1ccc(Sc2ccc(O)cc2)cc1`, the Potency was 37.3 µM (active) in experiment [1], 41.9 µM (active) in experiment [3] and 37.3 µM (active) in experiment [5]. The Potency result in experiment [2] and in experiment [4] was “inactive” each time.

Turning to `NC1CCN(c2nc3c(cc2F)c(=O)c(C(=O)O)cn3-c2ccc(F)cc2F)C1` (stereo unspecified), the Potency result in experiment [1], in experiment [2], in experiment [3], in experiment [4] and in experiment [5] was “inactive” each time.

Turning to `CC1(C)[C@H]2CC[C@]1(C)[C@H](O)C2`, the Potency entry in experiment [1], in experiment [2], in experiment [3], in experiment [4] and in experiment [5] was “inactive” in each case.

On to `Oc1ccc2c(c1)OCO2`, for which the Potency was 19.9 µM (active) in experiment [1], 9.95 µM (active) in experiment [2], 31.5 µM (active) in experiment [3] and 22.3 µM (active) in experiment [5]. In addition, the Potency entry in experiment [4] is “inactive”.

`OCCC1CCCCN1` (stereo unspecified): the Potency result in experiment [1], in experiment [2], in experiment [3], in experiment [4] and in experiment [5] was “inactive” each time.

On to `CCCCCCOC(=O)CCC`, for which the Potency result in experiment [1], in experiment [2], in experiment [3], in experiment [4] and in experiment [5] was “inactive” in each case.

Take `O=C(NN1CCCC1)NS(=O)(=O)c1ccc(Cl)cc1`: the Potency result in experiment [1], in experiment [2], in experiment [3], in experiment [4] and in experiment [5] was “inactive” each time.

`NC(=S)N/N=C/c1cccnc1`: the Potency entry in experiment [1], in experiment [2], in experiment [4] and in experiment [5] was “inactive” in each case. Further, the Potency in experiment [3] was 17.4 µM (active).

With `CC(C)c1ccc2c(C(C)C)cc(C(C)C)c(S(=O)(=O)O)c2c1`, the Potency entry in experiment [1], in experiment [3], in experiment [4] and in experiment [5] was “inactive” throughout. In experiment [2], the Potency was 29.2 µM (active).

Consider `CCOc1cc(OCC)c(C(=O)CCC(=O)O)cc1OCC`, for which the Potency result in experiment [1], in experiment [2], in experiment [3], in experiment [4] and in experiment [5] was “inactive” in each case.

Turning to `CCCCCC(CO)CCC` (stereo unspecified), the Potency result in experiment [1], in experiment [2], in experiment [3], in experiment [4] and in experiment [5] was “inactive” throughout.

With `CCOC(=O)CC(C)C`, the Potency result in experiment [1], in experiment [2], in experiment [3], in experiment [4] and in experiment [5] was “inactive” each time.

On to `O=C(Cl)c1ccc([N+](=O)[O-])cc1`, for which the Potency entry in experiment [1], in experiment [2], in experiment [4] and in experiment [5] was “inactive” throughout. The Potency in experiment [3] is 55.4 µM (active).

On to `COCCOCCOCCOCCOC`, for which the Potency result in experiment [1], in experiment [2], in experiment [4] and in experiment [5] was “inactive” in each case. For the same compound, the Potency in experiment [3] was 35.6 µM (active).

With `CC(=O)c1ccc2c(c1)[C@H](NC(=O)c1ccc(F)cc1)[C@@H](O)C(C)(C)O2`, the Potency entry in experiment [1] and in experiment [4] was “inactive” throughout. The Potency in experiment [2] is 33.5 µM (active); in experiment [3], 33.5 µM (active); in experiment [5], 29.9 µM (active).

In the case of `Cc1ncsc1CCO`, the Potency entry in experiment [1], in experiment [2], in experiment [3], in experiment [4] and in experiment [5] was “inactive” in each case.

Consider `CC/C(=C\C(=N/O)C(N)=O)C(C)[N+](=O)[O-]` (stereo unspecified), for which the Potency result in experiment [1], in experiment [2], in experiment [3], in experiment [4] and in experiment [5] was “inactive” in each case.

Turning to `Cc1occc1S`, the values for the Potency in experiment [1], in experiment [2] and in experiment [5] were 56.4 µM (active), 35.6 µM (active) and 28.3 µM (active), respectively. For the same compound, the Potency entry in experiment [3] and in experiment [4] was “inactive” in each case.

Consider `CCCOc1ccc2nc(NC(=O)OC)[nH]c2c1`, for which the Potency result in experiment [1], in experiment [2], in experiment [3], in experiment [4] and in experiment [5] was “inactive” throughout.

With `c1ccc(CNCc2ccccc2)cc1`, the Potency in experiment [1] was 6.33 µM (active); in experiment [2], 44.8 µM (active); in experiment [3], 25.2 µM (active). The Potency result in experiment [4] and in experiment [5] was “inactive” in each case.

With `CCCCCC/C=C/C=O`, the Potency in experiment [1] was 71 µM (active); in experiment [2], 63.3 µM (active). For the same compound, the Potency result in experiment [3], in experiment [4] and in experiment [5] was “inactive” each time.

In the case of `C=C(C)C(=O)OCCOc1ccccc1`, the Potency in experiment [1] was 31.7 µM (active); in experiment [2], 35.6 µM (active); in experiment [3], 25.2 µM (active). In experiment [5], the Potency entry is “inactive”.

`CCCCC(CC)COCCCN` (stereo unspecified): the Potency is 5.58 µM (active) in experiment [1]; 35.2 µM (active) in experiment [2]; 11.1 µM (active) in experiment [3]; 38.5 µM (active) in experiment [4]; 9.92 µM (active) in experiment [5].

As to `O=C(O)[C@@H]1[C@H]2C[C@H]3c4[nH]c5ccccc5c4CCN3C[C@@H]2CC[C@@H]1O`, the Potency in experiment [1] is 8.71 µM (active). In addition, the Potency entry in experiment [2], in experiment [3] and in experiment [5] was “inactive” each time.

As to `Cn1c(NCCN(CCO)CCCc2ccc([N+](=O)[O-])cc2)cc(=O)n(C)c1=O`, the Potency result in experiment [1], in experiment [2], in experiment [3] and in experiment [5] was “inactive” in each case.

With `CCCc1ccccc1`, the Potency result in experiment [1], in experiment [2], in experiment [3], in experiment [4] and in experiment [5] was “inactive” in each case.

With `Cc1ccc(C(=O)C(C)CN2CCCCC2)cc1` (stereo unspecified), the Potency in experiment [1] is 7.76 µM (active). Moreover, the Potency entry in experiment [2], in experiment [3], in experiment [4] and in experiment [5] was “inactive” throughout.

On to `CCCCCCCCCCCCCCCCCBr`, for which the activity change, negative = inhibition in experiment [1] is 4.88% [at 23.6 µM]; in experiment [2] it was 0.482% [at 23.6 µM]; in experiment [3], -12.4% [at 23.6 µM]; in experiment [5] it was 1.19% [at 23.6 µM].
